The sample as a whole holds a higher share of hits than the screen did.
Marburg entry inh: inhibitors of Marburg virus binding or cell entry; 1.8% of 300,000 active; Potency, µM (titrated, usually from 37.8 µM), for the others: at the highest dose activity change, negative = inhibition, actives largely listed as inhibitors; Marburg virus pseudotyped entry inhibition, cell reporter; calls by dose curve; tested in HEK293 cells; also: potency is read from the fitted curve at half-maximal effect; % is scaled to controls: 0 for no effect and ±100 for the full control effect
LASV entry inh: Lassa virus entry inhibition; Lassa virus pseudotype entry inhibition, cell reporter; Potency, µM (highest dose often 37.9 µM), for inactives: at the top dose activity change, negative = inhibition, usual class: inhibitors; 1.2% of 300,000 active; AID 540256; calls by dose curve; tested in HEK293 cells; also: potency is read from the fitted curve at half-maximal effect; % is scaled to controls: 0 for no effect and ±100 for the full control effect; nearly all actives have a fitted effect of over 50% in size
Shiga inhibitor: Shiga toxin inhibition | 9.2% of 290,000 active | AID 2315 | Vero cells, Shiga toxin protein synthesis inhibition reporter | inhibition, % at 38.7 µM; in the data active = inhibition mostly above about 28%, no sharp cut-off; inactive = mostly below about 43%; also: 0% is about no effect
VACV Venus inh: vaccinia inhibition (Venus reporter). Vaccinia virus Venus reporter expression, fluorescence. Potency, µM (series often up to 36.5 µM), for inactives: at the top dose activity change, negative = inhibition, usual class: inhibitors. 0.46% of 330,000 active. AID 720580; calls by dose curve; tested in A549 cells; also: potency is read from the fitted curve at half-maximal effect; % is scaled to controls: 0 for no effect and ±100 for the full control effect; nearly all actives have a fitted effect of over 30% in size
CHX counter: affects cycloheximide protein synthesis inhibition readout, counter-screen. cell reporter, cycloheximide protein synthesis inhibition counterscreen. max response, %. 12% of 300,000 active. AID 2314; in the data active = max response mostly above about 13%, no sharp cut-off; inactive = mostly below about 14%; also: read at 38.3 µM for the half of the compounds with a filed dose; 0% is about no effect
Vaccinia mCherry: vaccinia inhibition (mCherry reporter); Vaccinia virus mCherry reporter infection, fluorescence; Potency, µM (top dose mostly 36.5 µM), for the others: at the top dose activity change, negative = inhibition, actives largely listed as inhibitors; 0.63% of 310,000 active; calls by dose curve; tested in A549 cells; also: potency is read from the fitted curve at half-maximal effect; % is scaled to controls: 0 for no effect and ±100 for the full control effect; nearly all actives have a fitted effect of over 35% in size
* marks the source's active call; other numbers are inactive results; i = inactive; ? = inconclusive; · = not tested or not shown; + = active, no number; [ ] = another dose, or the depositor's remark.

SMILES | Marburg entry inh | LASV entry inh | Shiga inhibitor | VACV Venus inh | CHX counter | Vaccinia mCherry
COc1ccc(-n2ncc3c(NC4CCCC4)ncnc32)cc1 | · | -3.6%[46.1 µM] | · | -14.1% | · | -0.8%
O=C(CNC(=O)c1ccccc1)OCC(=O)c1cccs1 | -3.0%[46.1 µM] | 25.0%[46.1 µM] | 3.5 | -3.7% | 8.4 | -29.8%
O=C(CSc1nccc(=O)[nH]1)NCc1ccc(Cl)cc1 | · | · | -8.1 | · | -1.6 | ·
Cc1cc(OCC(=O)N(C(C)C)C(C)C)ccc1Cl | -1.3%[46.1 µM] | -26.4%[46.1 µM] | 9.2 | -16.1% | -1.0 | i
CC(C)c1ccc(OCC(=O)NCCS(=O)(=O)N2CCN(c3ccc(F)cc3)CC2)cc1 | · | -4.4%[46.1 µM] | · | -12.1% | · | -13.0%
COc1ccc(CS(=O)(=O)/C(Cl)=C(/Cl)C(=O)Nc2ccc(OC)nc2)cc1 | 2.82µM* | 6.31µM* | 3.3 | 10µM* | 13.1 | ·
Cc1nc(C)c(-c2csc(Nc3ccc(S(N)(=O)=O)cc3)n2)s1 | ? | ? | -6.9 | -27.5% | 1.6 | -23.4%
O=C(NCC(c1cccs1)N1CCOCC1)c1cc([N+](=O)[O-])cc([N+](=O)[O-])c1 (stereo unspecified) | -25.7% | -0.9% | 2.1 | -23.7% | 17.9* | i
Cc1cc(Cl)ccc1C(=O)C1CCCN(C(=O)c2cnn(C(C)C)c2)C1 (stereo unspecified) | · | · | 19.0 | · | 7.8 | ·
CN(C)c1ccc(/C=N/NC(=O)c2sccc2-n2cccc2)cc1 | 18.8%[46.1 µM] | 20.0% | 98.0* | -17.3% | 38.7* | -17.4%
O=C(O)CSCc1nc2ccccc2[nH]1 | · | · | -14.2 | -4.9% | -2.8 | -13.5%
C[C@@H]1NS(=O)(=O)[C@H]2C[C@@H]3C=C[C@]2(O3)[C@H]1OC(=O)c1ccc(C(C)(C)C)cc1 | · | · | · | -26.8% | · | -2.2%
C=CCNc1oc(-c2cccc3ccccc23)nc1C#N | 8.0% | 4.8% | 44.8* | ? | 45.6* | -22.1%
COc1ccc(-c2nc(CS(=O)CC(=O)NCCC3=CCCCC3)c(C)o2)cc1 (stereo unspecified) | · | · | 81.5 | -30.0% | 30.6* | ?
CCOC(=O)c1ccc(Nc2nc(C)cc(C)n2)cc1 | -1.0%[46.1 µM] | ? | -1.4 | 2.0% | 6.3 | -11.9%
COc1ccc(-c2cc(N)n(S(=O)(=O)c3c(F)c(F)c(F)c(F)c3F)n2)cc1OC | 2.31µM* | ? | 32.9* | · | 13.8* | ·
O=[N+]([O-])c1cccc(/C=C/c2ccccn2)c1 | · | · | 53.9* | · | 28.7* | ·
CC[C@H](C)[C@H](NC(=O)[C@H](C)NC(=O)CNC(=O)[C@H](CCCN=C(N)N)NC(=O)[C@H](C)NC(=O)[C@H](CC(C)C)NC(=O)[C@H](CCC(=O)O)NC(=O)[C@H](CC(C)C)NC(=O)[C@H](C)NC(=O)[C@@H](N)CCC(=O)O)C(=O)N[C@@H](Cc1ccccc1)C(=O)N[C@@H](CCC(N)=O)C(=O)N[C@@H](C)C(=O)O | · | · | -5.8 | · | 10.3 | ·
CCOC(=O)C1C(=O)CC(C)(O)C(C(=O)OCC)C1c1ccc([N+](=O)[O-])cc1 (stereo unspecified) | · | · | -4.6 | · | -1.7 | ·
O=C(Nc1ccc2ccccc2c1)c1cc(F)c(F)cc1Cl | 7.08µM* | ? | 109.6* | -6.3% | 47.3* | 10.9%
O=c1c2ccccc2sc2c(CO)ccc(NCCN3CCCCC3)c12 | ? | ? | · | 10µM* | · | ?
Cc1ccccc1CNC(=O)C1CCCN(c2cnccn2)C1 (stereo unspecified) | · | · | 7.5 | · | 6.4 | ·
CCOC(=O)c1ccccc1NC(=O)CSc1ncc(CO)n1Cc1ccc(C)cc1 | · | ? | · | 6.0% | · | -6.0%
Cc1cccc(NC(=O)CN2C(=O)N/C(=C/c3cc(C)n(C(C)C)c3C)C2=O)c1 | ? | ? | 36.8 | -5.5% | -0.7 | -22.2%
COc1cc(C)ccc1OCCCOc1ccccc1Br | -11.9% | ? | 110.2* | 0.0% | 64.1* | 3.4%
SMILES | Marburg entry inh | LASV entry inh | Shiga inhibitor | VACV Venus inh | CHX counter | Vaccinia mCherry
COc1ccc(CNC(=O)CSc2ncc(S(=O)(=O)c3ccc(C)c(Cl)c3)c(=O)[nH]2)cc1 | · | 20.5%[46.1 µM] | · | 7.3% | · | -5.0%
CSc1nc(SCC(=O)NCc2ccco2)c2c3c(sc2n1)COC(C)(C)C3 | ? | ? | 27.6 | · | 7.4 | ·
CN(C)c1ccc(-c2cc(NCc3ccccc3)ncn2)cc1 | · | · | · | -7.1% | · | -8.8%
CC(=O)Nc1ccnn1C1CCN(C(=O)c2cccc(C)c2C)CC1 | · | · | -10.8 | 8.2%[7.34 µM] | -0.7 | 10.1%[7.34 µM]
CCOC(=O)c1c(NC(=O)/C=C/C(=O)O)sc(C)c1-c1ccc(C(C)(C)C)cc1 | 10µM* | ? | 18.1 | ? | 3.0 | ?
C=CCNC(=O)c1ccccc1NC(=O)C1CCN(S(=O)(=O)c2ccc(SC)cc2)CC1 | -22.4%[46.1 µM] | · | 2.6 | -16.2% | -1.1 | -22.5%
Cc1c(C(=O)N(C)c2ccccc2Cl)cnn1-c1ccccc1 | 19.8%[46.1 µM] | -16.2%[46.1 µM] | 29.8* | -7.2% | 12.2* | -9.7%
CCOC(=O)C1CCCN(C(=S)NC(=O)/C=C/c2ccc(F)cc2)C1 (stereo unspecified) | · | · | -4.2 | · | 18.9 | ·
Cc1ccc(S(=O)(=O)N(C)c2ccc(C(=O)N3CCc4ccccc4C3)cc2)cc1 | ? | 11.2µM* | 19.6 | -0.8% | -2.6 | -29.1%
C/C(=N\NC(=O)c1sccc1-n1cccc1)c1cccs1 | -2.0%[46.1 µM] | -3.7%[46.1 µM] | 53.7* | -12.8% | 18.6 | -13.9%
COc1ccc(S(=O)(=O)Nc2ccc3c(c2)CCC3)cc1 | 2.0%[46.1 µM] | ? | 17.1 | -9.7% | -1.2 | -14.4%
CCOC(=O)Cc1csc(NC(=O)c2ccc(Br)s2)n1 | 0.7% | · | 61.5* | · | 32.0* | ·
O=C(CSc1nnc(-c2ccc(F)cc2)o1)N1CCCC1 | 26.3%[46.1 µM] | · | 33.6 | -7.6% | 16.4* | -1.1%
O=C(N/N=C/c1ccccn1)c1ccc(NC(=O)c2ccc(F)cc2)cc1 | 26.4%[46.1 µM] | 5.2%[46.1 µM] | 25.1 | -15.5% | 11.2 | -25.5%
O=c1c2c3nc4ccccc4nc3n(/N=C/c3ccccn3)c2ncn1-c1ccccc1 | 5.62µM* | ? | -12.1 | -22.7% | 1.3 | -31.3%
COc1cccc(C(=O)Nc2ccc(NC(=O)c3cc4ccccc4o3)c(OC)c2)c1 | · | · | -4.3 | · | -2.4 | ·
O=C(NCCCc1nc2ccccc2n1CCCCOc1ccccc1)C1CCCCC1 | · | · | · | -25.9% | · | -12.6%
COCC(=O)N1c2nc(-c3ccco3)nn2C2(CCCCC2)[C@@H]2CCCC[C@@H]21 | -19.2%[46.1 µM] | -11.7%[46.1 µM] | · | -9.2% | · | -0.9%
O=C(O)c1ccc(CN2C[C@@H](CO)O[C@@H](n3cnc4c(N5CCOCC5)ncnc43)C2)cc1 | · | · | · | -2.0% | · | 2.2%
Cc1ccccc1OCCn1ccnc1 | · | · | -4.1 | · | 37.5* | ·
COc1ccc(Cl)cc1NC(=O)N(C)CCc1c(C)nn(C)c1C | · | ? | · | -5.0% | · | -13.3%
CCCCCCOc1ccc(N2C(=O)CC(SCCN)C2=O)cc1 (stereo unspecified) | 18.1%[46.1 µM] | 2.4%[46.1 µM] | 26.0 | -8.6% | 12.0* | i
c1cnc(SCCOc2cccc3ccccc23)nc1 | ? | -5.2% | 78.6* | -18.3% | 51.9* | -16.7%
Cc1ccc(C(=O)CCC(=O)NC2CCCC(C)C2C)cc1 (stereo unspecified) | ? | 1.1%[46.1 µM] | -2.3 | -20.8% | -0.2 | -13.4%
Cc1cccc(NC(=O)c2ccc(-n3c(C)nnc3C)cc2)c1 | · | -14.1%[46.1 µM] | · | 12.3% | · | -6.5%
COc1ccc(-c2nc(CCNC(=O)c3cc(OC)c(OC)c(OC)c3)cs2)cc1 | · | 11.5%[46.1 µM] | · | -13.6% | · | -8.1%
COC(=O)c1ccc2nc(C(F)(F)F)[nH]c2c1 | 2.8% | -6.8% | 11.0 | -11.3% | 16.8* | -13.5%
Cc1ccc(C(=O)NCC(=O)N(C)CC(=O)Nc2c(Cl)cccc2Cl)s1 | -12.0% | -1.2% | · | -19.6% | · | i

High-throughput results from PubChem.
